CYP2C9 inhib = blocks human cytochrome P450 2C9; P11712; CYP2C9 Supersomes, luciferin-H conversion, luminescence; 20% of 96,000 active; AID 777; inhibition, % at 5 µM;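 active means blocking of liver enzyme CYP2C9 beyond about 50% at 5 µM, limit read from the data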
Target sequence (P11712 whole entry, looked up): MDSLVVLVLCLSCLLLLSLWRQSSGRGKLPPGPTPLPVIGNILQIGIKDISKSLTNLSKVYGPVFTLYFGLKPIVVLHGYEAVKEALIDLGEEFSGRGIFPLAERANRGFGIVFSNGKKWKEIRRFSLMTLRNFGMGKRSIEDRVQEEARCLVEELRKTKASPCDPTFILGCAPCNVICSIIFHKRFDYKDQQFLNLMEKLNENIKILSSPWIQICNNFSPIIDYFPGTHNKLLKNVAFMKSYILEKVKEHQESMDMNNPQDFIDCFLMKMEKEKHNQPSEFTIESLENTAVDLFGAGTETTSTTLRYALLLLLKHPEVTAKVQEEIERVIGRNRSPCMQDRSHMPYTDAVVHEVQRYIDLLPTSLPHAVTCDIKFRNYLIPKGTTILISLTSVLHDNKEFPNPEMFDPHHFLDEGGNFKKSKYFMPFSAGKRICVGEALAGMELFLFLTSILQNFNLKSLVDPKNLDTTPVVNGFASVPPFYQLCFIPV
CYP2C19 act = activators of human cytochrome P450 2C19; activation factor at 5 µM; P33261; recombinant CYP2C19, luciferin-H EGE luminescence; hits give high values; 0 = fully inhibited enzyme, 1 = untreated enzyme; 96,000 tested, under 10 active;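 active means activation factor of at least 2 at 5 µM in the primary screen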
CYP2C9 activ = increases human cytochrome P450 2C9 activity | recombinant CYP2C9, luciferin-H conversion, luminescence; hits give high values; factor 1 = untreated enzyme, 0 = blocked | activation factor at 5 µM | 1.4% of 96,000 active | AID 1024;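 active means activation factor of 2 or more for CYP2C9 at a 5 µM dose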
PLAP activator = activates human placental alkaline phosphatase; purified PLAP enzyme, luminescent substrate read-out; hits give high values; activation fold at 20 µM; 1.2% of 96,000 active; AID 696; in the data active means activation fold above about 2
CYP2C19 inh = inhibitors of human CYP2C19 | P33261 | CYP2C19 Supersomes, luciferin-H EGE luminescence, 30 min | inhibition, % at 5 µM | 21% of 96,000 active | AID 778;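 active means CYP2C19 inhibition above a set limit at 5 µM in the primary screen, cut at about 50% in these data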
Of the large screens only hits and unclear results are named; the others gave an inactive call. Shown are actives, neighbours in structure and some others; about 31% of the full set was active somewhere.

Cc1nc(CS(=O)(=O)c2ccccc2)cc(Sc2ccc(Cl)cc2Cl)n1	CYP2C9 inhib 50
CN(C)c1ccc(C2C3C(=O)NC(=O)C3ON2c2ccc(Cl)cc2)cc1 (stereo not drawn)	CYP2C19 inh 51
Cc1cc2cc(CN(Cc3ccc4c(c3)OCO4)C(=O)c3cnccn3)c3nnnn3c2cc1C	CYP2C9 inhib 63, CYP2C19 inh 61
C=CCN(CC=C)S(=O)(=O)c1ccc2nsnc2c1	none
O=C(N/N=C/c1ccc(-c2ccc(S(=O)(=O)Nc3ncccn3)cc2)o1)c1cc2ccccc2cc1O	CYP2C9 inhib 81
COc1ccc(S(=O)(=O)N(CCc2ccccc2)CC(=O)O)cc1C	CYP2C9 inhib 73, CYP2C19 inh 62
Cc1ccc(N2CC(C(=O)Nc3cccc(F)c3)CC2=O)cc1 (stereo not drawn)	CYP2C9 inhib 55.8, CYP2C19 inh 55.0
O=C(Nc1ccc2c(c1)OCO2)C1CCN(S(=O)(=O)c2cccc3cccnc23)CC1	CYP2C9 activ 2.8
Cn1c(C(=O)Nc2ccc3c(c2)OCO3)cc2sccc21	CYP2C19 inh 95.5
Cc1cccn2cc(-c3ccc(F)cc3)nc12	CYP2C19 inh 67.0
Cc1ccc(S(=O)(=O)N(CC(=O)NCc2ccncc2)C2CCCCC2)cc1	CYP2C9 inhib 93.3, CYP2C19 inh 98.8
COc1ccc(Nc2nc(N)nc(CN3CCN(c4ccccn4)CC3)n2)cc1	none
Cn1c(SCCCC(=O)c2ccc(F)cc2)nnc1-c1ccncc1	CYP2C9 inhib 59.0, CYP2C19 inh 71.0
CSc1ccccc1C(=O)Nc1cccc(N(C)S(C)(=O)=O)c1	none
Cn1nnnc1SCC(=O)NCCc1ccc(Cl)cc1	none
Clc1ccccc1OCc1nn2c(-c3ccncc3)nnc2s1	CYP2C9 inhib 80, CYP2C19 inh 100
Cc1c(C2N3CC4(C)CN2CC(C)(C3)C4=O)c2ccccc2n1C (stereo not drawn)	none
O=C(CCCOc1ccc(Cl)cc1Cl)N1CCN(c2ccccn2)CC1	CYP2C19 inh 76
CCCCOC(=O)c1cc(C)nc2ccc(Br)cc12	none
Cc1ccccc1NC(=O)c1cccc(N2C(=O)C3C4CCC(C4)C3C2=O)c1 (stereo not drawn)	CYP2C9 inhib 57
COc1cc(/C=C/C(=O)N2CCN(CC(O)COc3ccccc3)CC2)cc(OC)c1OC (stereo not drawn)	none
C=CCSc1nnc(NC(=O)CSc2nc(CCC)cc(=O)[nH]2)s1	CYP2C19 inh 51
CCCCC1CC(/C(C)=N/NC(N)=O)OC1=O (stereo not drawn)	none
O=C(c1ccc(CS(=O)(=O)c2ccc(Br)cc2)o1)N1CCN(c2ccccn2)CC1	CYP2C9 inhib 68.7
Nc1c(C(=O)c2ccc(Br)s2)oc2ccccc12	none
O=c1c2ccccc2c(/C=N/n2cnnc2)c(O)n1-c1ccccc1F	CYP2C9 inhib 58
CCn1c(SCC(=O)Nc2nc(C)cs2)nnc1C(NC(=O)c1ccccc1Cl)C(C)C (stereo not drawn)	CYP2C19 inh 52
COc1ccc(/C(N)=N/OC(=O)CSc2ccccc2)cc1OC	none
O=C(CN1CCOCC1)Nc1ccccc1C(=O)O	none
N#C/C(=C/Nc1ccccc1)c1ccsc1	none
COc1cccc(C2C(C(=O)Nc3nc4ccccc4s3)=C(C)NC3=C2C(=O)CC(C)(C)C3)c1OC (stereo not drawn)	none
COC(=O)CC1SC(=O)NC1=Nc1ccc(C)cc1 (stereo not drawn)	CYP2C19 inh 75.4
Cc1nc2nc(-c3ccc(Cl)cc3)cn2nc1C	CYP2C19 inh 55.6
CCC(C)NC(=O)C1c2ccccc2C(=O)N(c2ccc(OC)cc2)C1c1ccc(OC)cc1 (stereo not drawn)	none
CC(=O)N1CCN(c2cc(N3CCc4ccccc4C3)c(F)cc2[N+](=O)[O-])CC1	CYP2C9 inhib 54
CCOC(=O)Cn1c(S(=O)(=O)Cc2ccc(Cl)cc2)nc(-c2ccccc2)c1-c1ccccc1	CYP2C9 inhib 50.0
CC(C)(C)SCCNC(=O)CN(c1ccc(F)c(Cl)c1)S(C)(=O)=O	none
Cc1ccc2nc(-c3ccc(O)cc3)c(Nc3ccc4c(c3)OCCO4)n2c1	none
O=C(O)CNC1=NCCCCC1	none
COc1ccc(NC(=O)C2CCCN(S(=O)(=O)c3cccc4nonc34)C2)cc1 (stereo not drawn)	none
CCCN(Cc1cc2cc(OC)ccc2[nH]c1=O)C(=O)c1ccncc1	CYP2C19 inh 68
Cc1ccc(NC(=O)CCC(=O)OCCCC(F)(F)C(F)(F)F)cc1	none
CCCCCC(=O)NNC(=O)c1ccc(-c2ccccc2)cc1	none
C=CCNC(=O)C(C)Sc1ccc(Cl)cc1 (stereo not drawn)	CYP2C19 inh 70.1
CNC(=O)CN(c1ccc(C(C)C)cc1)S(C)(=O)=O	CYP2C19 inh 60.7
COc1ccc(NC(=O)N(CCC(C)C)C(C)c2ccccn2)c(OC)c1 (stereo not drawn)	none
COC(=O)c1[nH]c2ccc(C)cc2c1NC(=O)Nc1ccccc1OC	none
Cc1nn(Cc2ccccc2Cl)c(C)c1C(=O)N1CCN(c2ccccc2)CC1	CYP2C9 inhib 71.9, CYP2C19 inh 61.6
CCn1c(SCC(=O)Nc2cc(C)on2)nnc1-c1cccs1	CYP2C19 inh 83
CCOc1ccc(NC(=O)N(C2CCCCC2)C(C)c2cccnc2)cc1 (stereo not drawn)	none
COC(=O)c1ccc(NC(=S)Nc2ccc3ccccc3c2)cc1	none
O=C(CCCCn1c(=O)c2ccccc2n(CC(=O)NC2CCCC2)c1=O)NC1CCCC1	CYP2C9 inhib 62
O=C(OCn1nnc2ccccc2c1=O)c1ccc2ccccc2n1	none
Cc1ccc(CNC(=O)CCNS(=O)(=O)c2ccc(C)cc2)cc1	none
Cc1ccc(OC(=O)C(F)(F)F)c2c1NCCC2	none
COc1ccc(C(=N/O)/C(=N/O)c2ccc(OC)cc2)cc1	CYP2C19 inh 60
COc1ccccc1-c1cc(C(=O)NCc2ccco2)no1	none
O=C(CSc1ccc(Cl)cc1)N1CCC(c2nc3ccccc3s2)CC1	CYP2C9 inhib 54
COC(=O)c1ccc(NC(=S)N2CCN(Cc3ccc(Cl)cc3)CC2)cc1	none
COc1ccc(OC)c(S(=O)(=O)N2CCC(C(=O)NC(C)c3ccccc3)CC2)c1 (stereo not drawn)	CYP2C9 activ 2.9
COc1ccc(Nc2oc(COc3ccccc3F)nc2C#N)cc1	CYP2C9 inhib 60, CYP2C19 inh 54
CCOC(=O)c1sc(NC(=O)C2CC=CCC2C(=O)O)nc1C (stereo not drawn)	none
Cc1nn(Cc2c(Cl)cccc2Cl)c(C)c1NC(=O)/C=C/c1cnn(C)c1C	none
O=C(O)CSC1CC(=O)N(c2cccc(Cl)c2)C1=O (stereo not drawn)	none
O=c1[nH]c(SCc2ccccc2Cl)nc2c1CCCC2	none
CCN(CC)c1nc(N2CCOCC2)c(C#N)c2c1CN(C)CC2	CYP2C9 inhib 56
O=C(CCC(=O)OCCCC(F)(F)C(F)(F)F)Nc1ccc(Cl)cc1Cl	CYP2C19 inh 70
O=C(O)C1CCN(C(=O)COc2ccc3c4c(c(=O)oc3c2)CCC4)CC1	none
CC(=O)N(CC1CCCO1)c1nnc(-c2cnccn2)s1 (stereo not drawn)	none
Cc1cc(=O)oc2cc(OCC(=O)N3CC(C)OC(C)C3)ccc12 (stereo not drawn)	CYP2C19 inh 73
